The values that follow come from PubChem BioAssay (Tox21).

Where “and” joins values, the source holds several entries; their conditions need not be identical. Equal values may be shown once. Results filed as inconclusive are left out. A structure can be active in one record and inactive in another. Calls of active or inactive are those of the source. Calls come from the whole dose curve; as a rule, active = well fitted curve in the direction sought with a large enough effect in the repeat runs; inconclusive = weak or mixed curves; inactive = no such curve, though single readings can be large; an effect the other way counts as inactive or inconclusive.

A short description of assay [1]: qHTS RealTime-Glo MT Cell Viability Assay in HepG2 cells - 40 hour (AID 1224870). Note: nearly all actives have a fitted effect of over 50% in size. Note: potency is the fitted concentration of half-maximal effect. The method, boiled down:
(§1)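 HepG2 cells (600/well) mixed with RealTime-Glo MT reagent, settled 5 h at 37 C/5% CO2 before compound addition. Nonlytic NanoLuc luminescence from viable-cell prosubstrate reduction read repeatedly during 40 h treatment at 37 C.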

Assay [2] can be described thus: A CellTox Green Cytotoxicity Assay to monitor cytotoxicity in HEK293 cells - 40 hour (AID 1224871). Note: nearly all actives have a fitted effect of over 45% in size. Note: potency is the fitted concentration of half-maximal effect. The method, boiled down:
(§2)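 Cells (HEK293, 600/well) and dye reagent are dispensed together. After 5 h at 37 C, 23 nL compound is pinned in. Plates stay at 37 C for 40 h with fluorescence read at 0h, 8h, 16h, 24h, 32h and 40h.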

A short description of assay [3]: qHTS RealTime-Glo MT Cell Viability Assay in HEK293 cells - 16 hour (AID 1224872). Note: nearly all actives have a fitted effect of over 50% in size. Note: potency is the fitted concentration of half-maximal effect. The method, boiled down:
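Quantitative high-throughput screen of the Tox21 10K library in HEK293: cells and RealTime-Glo reagents plated together, compound added at 5 h, luminescence monitored through 40 h at 37 C.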
Background: Quantitative high-throughput screening tests each substance at several concentrations.

The nature of assay [4]: qHTS RealTime-Glo MT Cell Viability Assay in HepG2 cells - 8 hour (AID 1224873). Note: nearly all actives have a fitted effect of over 55% in size. The method, boiled down:
as §1

Assay [5] in a line: qHTS RealTime-Glo MT Cell Viability Assay in HEK293 cells - 40 hour (AID 1224874). Note: nearly all actives have a fitted effect of over 50% in size. Note: potency is the fitted concentration of half-maximal effect. The conditions noted are these: RealTime-Glo luminescence; max response: stronger effect = lower value. The method, boiled down: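 Real-time viability in HEK293: signal arises when living cells convert a prosubstrate for NanoLuc in the medium, so luminescence tracks viable cell number. Compound (23 nL, DMSO) added 5 h post-seeding; kinetic reads at 0–40 h, 37 C.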

Assay [6] in a line: A CellTox Green Cytotoxicity Assay to monitor cytotoxicity in HEK293 cells - 24 hour (AID 1224875). Note: nearly all actives have a fitted effect of over 45% in size. Note: potency is the fitted concentration of half-maximal effect. The method, boiled down:
as §2

The nature of assay [7]: A CellTox Green Cytotoxicity Assay to monitor cytotoxicity in HepG2 cells - 16 hour (AID 1224876). Note: nearly all actives have a fitted effect of over 45% in size. Note: potency is the fitted concentration of half-maximal effect. A digest of the protocol: (§3)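 Cells and non-lytic dye reagent are dispensed together (600 HepG2 cells/well) and incubated 5 h before DMSO compound transfer. Kinetic fluorescence is then recorded in the same wells during 40 h at 37 C.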
The nature of assay [8]: qHTS RealTime-Glo MT Cell Viability Assay in HepG2 cells - 32 hour (AID 1224877). Note: nearly all actives have a fitted effect of over 55% in size. Note: potency is the fitted concentration of half-maximal effect. The method, boiled down:
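Compound treatment began 5 h after plating HepG2 cells (600/well) with NanoLuc luciferase and prosubstrate. Plates stayed at 37 C for 40 h; luminescence was captured at six time points, 0 h through 40 h.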

Assay [9] is described as follows: A CellTox Green Cytotoxicity Assay to monitor cytotoxicity in HepG2 cells - 24 hour (AID 1224878). Note: nearly all actives have a fitted effect of over 45% in size. Note: potency is the fitted concentration of half-maximal effect. A digest of the protocol: as §3
A short description of assay [10]: A CellTox Green Cytotoxicity Assay to monitor cytotoxicity in HepG2 cells - 40 hour (AID 1224879). Note: nearly all actives have a fitted effect of over 40% in size. Note: potency is the fitted concentration of half-maximal effect. A digest of the protocol:
as §3
% is set by controls: 0 for no effect and ±100 for the full control effect.

For `CC(C)OB(OC(C)C)OC(C)C`, the Potency entry in assay [1], in [2], in assay [3], in assay [4], in assay [6] and in assay [7] was “inactive” throughout. Besides, the Potency entry in assay [8], in assay [9] and in [10] was “inactive” throughout. Also, in [5], the max response is -5.59% (inactive) and -12.5% (inactive).

Take `Cc1ccc(C)c(O)c1C`: the Potency entry in assay [1], in [2], in assay [3], in assay [4], in [6] and in assay [7] was “inactive” each time. In addition, the Potency entry in [8], in assay [9] and in assay [10] was “inactive” throughout. The max response in assay [5] is 1.3% (inactive) and 2.18% (inactive).

As for `CN(C)C(=N)N=C(N)N`, the Potency result in assay [1], in [2], in assay [3], in assay [4], in assay [6] and in assay [7] was “inactive” in each case. Also, the Potency result in assay [8], in assay [9] and in assay [10] was “inactive” each time. Further, in assay [5], the max response was 2.54% (inactive) and 1.8% (inactive).

For the molecule `O=Cc1ccccc1O`, the Potency entry in assay [1], in assay [2], in assay [3], in [4], in [6] and in assay [7] was “inactive” each time. In addition, the Potency result in assay [8], in [9] and in assay [10] was “inactive” throughout. The max response in assay [5] was 3.18% (inactive) and 0.0852% (inactive).

`Cc1cc2nc3c(=O)[nH]c(=O)nc-3n(C[C@H](O)[C@H](O)[C@H](O)CO)c2cc1C`: the Potency result in [1], in assay [3], in assay [4] and in assay [8] was “inactive” each time. The Potency in [2] was 43.2 µM (active) and 40.5 µM (active) and 10.4 µM (active); in assay [6] it was 48.5 µM (active) and 40.5 µM (active) and 11.7 µM (active); in assay [7], 43.2 µM (active) and 40.5 µM (active) and 11.7 µM (active); in [9] it was 43.2 µM (active) and 40.5 µM (active) and 11.7 µM (active); in assay [10] it was 43.2 µM (active) and 40.5 µM (active) and 11.7 µM (active). In addition, in assay [5], the max response is -7.07% (inactive) and -0.427% (inactive) and -0.0783% (inactive).

In the case of `Cc1c(OCC(F)(F)F)ccnc1CS(=O)c1nc2ccccc2[nH]1` (stereo unspecified), the Potency result in [1], in assay [2], in [4], in [6], in assay [7] and in assay [8] was “inactive” in each case. For the same molecule, the Potency entry in assay [9] and in assay [10] was “inactive” each time. Further, the Potency in [3] was 19.5 µM (active) and 23.9 µM (active); in assay [5] it was 21.9 µM (active) and 10.7 µM (active).

On to `CC1=CC2C3CC(C=C3C)C2C1` (stereo unspecified), for which the Potency result in [1], in assay [3], in assay [4] and in [8] was “inactive” in each case. The Potency entry was “inactive and 38.9 µM (active)” in assay [2]; “inactive and 24.5 µM (active)” in assay [7]; “inactive and 27.5 µM (active)” in [9]; “inactive and 38.9 µM (active)” in assay [10]. Moreover, the max response in assay [5] is 6.31% (inactive) and 1.24% (inactive).

On to `O=C(Nc1ccc(Cl)cc1)Nc1ccc(Cl)c(Cl)c1`, for which the Potency result in assay [1], in [4], in assay [6], in assay [7], in assay [8] and in assay [9] was “inactive” each time. Besides, the Potency entry in assay [2] was “inactive and 8.71 µM (active)”; in assay [5], 4.34 µM (active) and 3.89 µM (active) and 3.01 µM (active).

For the molecule `CCCCCCCCCC(=O)OC`, the Potency result in assay [1], in [2], in assay [3], in assay [4], in [6] and in assay [7] was “inactive” throughout. The Potency result in assay [8], in assay [9] and in [10] was “inactive” in each case. The max response in assay [5] was 7.54% (inactive) and -2.85% (inactive).

Consider `O=S(=O)(O)c1ccc(O)cc1`, for which the Potency entry in assay [1], in assay [2], in [3], in [4], in assay [6] and in assay [7] was “inactive” throughout. The Potency result in [8], in [9] and in assay [10] was “inactive” throughout. Moreover, the max response in assay [5] was 9.46% (inactive) and 3.12% (inactive).

On to `Brc1cc(Oc2cc(Br)c(Br)c(Br)c2Br)c(Br)c(Br)c1Br`, for which the Potency result in [1], in [2], in [3], in [4], in assay [6] and in [7] was “inactive” each time. Further, the Potency entry in assay [8], in assay [9] and in [10] was “inactive” throughout. The max response in assay [5] is -1.03% (inactive) and -0.229% (inactive).

Regarding `O=C(/C=C/C=C/c1ccc2c(c1)OCO2)N1CCCCC1`, the Potency result in [1], in assay [2], in assay [4], in [6], in assay [7] and in assay [8] was “inactive” in each case. The Potency entry in assay [9] was “inactive”. In [5], the Potency was 55.1 µM (active).

With `O=C(Nc1ccc([N+](=O)[O-])cc1Cl)c1cc(Cl)ccc1O`, the Potency in [2] is 24.5 µM (active) and 13.1 µM (active); in assay [5] it was 2.19 µM (active) and 827 nM (active); in assay [7] it was “inactive and 29.3 nM (active)”; in [9], 5.49 µM (active); in [10], 4.9 µM (active) and 2.33 µM (active). Further, the Potency result in assay [4] and in assay [6] was “inactive” each time. The cytotoxicity in [9] is 38% [at 15.8 µM] (inactive).

Regarding `CC(C)=CCC/C(C)=C\CO`, the Potency entry in assay [1], in [2], in assay [3], in assay [4], in assay [6] and in assay [7] was “inactive” throughout. Moreover, the Potency result in [8], in assay [9] and in assay [10] was “inactive” each time. In assay [5], the max response is 0.916% (inactive) and 13.7% (inactive).

Take `O=C1c2cccc(O)c2C(=O)c2c(O)cccc21`: the Potency entry in assay [1], in assay [2], in [4], in assay [6], in assay [7] and in [8] was “inactive” in each case. For the same molecule, the Potency result in [9] and in assay [10] was “inactive” in each case.

For the molecule `COc1cccc2c1C(=O)c1c(O)c3c(c(O)c1C2=O)C[C@@](O)(C(=O)CO)C[C@@H]3O[C@H]1C[C@H](N)[C@H](O)[C@H](C)O1`, the Potency in assay [1] was 0.952 µM (active); in assay [3], 346 nM (active); in assay [5], 97.6 nM (active) and 190 nM (active); in [7], “inactive and 21.3 µM (active)”; in [8] it was 0.952 µM (active); in assay [9], “inactive and 21.3 µM (active)”. Moreover, the Potency entry in assay [2], in assay [4], in assay [6] and in assay [10] was “inactive” in each case.

With `C#C[C@]1(O)CC[C@H]2[C@@H]3CCc4cc(OC)ccc4[C@H]3CC[C@@]21C`, the Potency entry in [1], in assay [4], in [6], in assay [7] and in assay [8] was “inactive” in each case. The Potency in assay [5] is 24.5 µM (active) and 19 µM (active).

Take `CCOC(=O)C(C#N)=C(c1ccccc1)c1ccccc1`: the Potency entry in assay [1], in assay [2], in assay [3], in assay [4], in assay [6] and in [7] was “inactive” each time. Also, the Potency result in assay [8], in [9] and in assay [10] was “inactive” each time. In addition, in assay [5], the max response was -18.4% (inactive) and -13.3% (inactive).

For the molecule `OC1CCCCCCCCCCC1`, the Potency entry in assay [1], in [3], in assay [4] and in [8] was “inactive” each time. Further, the Potency entry was “inactive and 43.6 µM (active)” in assay [2]; 38.9 µM (active) in assay [7]; 49.5 µM (active) and 43.6 µM (active) in assay [9]; 49.5 µM (active) in assay [10]. Moreover, in [5], the max response was -5.96% (inactive) and 2.11% (inactive).

With `CC(C)Oc1ccc2c(=O)c(-c3ccccc3)coc2c1`, the Potency entry in [1], in assay [2], in [4], in [6], in assay [7] and in assay [8] was “inactive” throughout. Also, the Potency entry in assay [9] and in assay [10] was “inactive” each time.

`CC(=O)Oc1ccccc1C(=O)Nc1ncc([N+](=O)[O-])s1`: the Potency entry in [1], in assay [2], in [4], in [6], in [7] and in assay [8] was “inactive” throughout. Besides, the Potency entry in assay [9] is “inactive”. In addition, the Potency in [10] was 11.2 µM (active).

Consider `COc1ccccc1/C=C/C=O`, for which the Potency result in assay [1], in assay [2], in assay [3], in [4], in assay [6] and in assay [7] was “inactive” each time. Also, the Potency result in assay [8], in assay [9] and in assay [10] was “inactive” throughout.
